# In all, about 5,500 compounds went through this assay and about 2,000 (36%) were called active. About 18% were inconclusive and are not listed. The list shows a part of the results. A number with no mark means an inactive call. No stated cut-off is given here; in the data, active means normalized growth mostly below about 0.91 (no sharp cut-off); inconclusive means no clear call, values can overlap the other calls; inactive means mostly above about 0.92.
# Experiment: chemical genetic growth profiling, strain panel (AID 1159580);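 further: tested at 20 µM; growth read once vehicle control cultures reached saturation at 30 °C; 1 = growth at the plate median or of vehicle wells; lower values mean less growth of the strain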
# Conditions: S. cerevisiae deletion strains, growth OD
structure (smiles),measurement,setting,value
O=C(Nc1ccc(OC(F)(F)F)cc1)N1CCN(c2nc(-c3ccccc3)ns2)CC1,normalized growth,"locus YAR019C, strain CDC15, hits give low values",1
same,normalized growth,"locus YBL105C, strain PKC1, hits give low values",1
same,normalized growth,"locus YBR135W, strain CKS1, hits give low values",0.992
same,normalized growth,"locus YBR136W, strain MEC1, hits give low values",0.992
same,normalized growth,"locus YBR160W, strain CDC28, hits give low values",0.991
same,normalized growth,"locus YDL017W, strain CDC7, hits give low values",0.992
same,normalized growth,"locus YDL028C, strain MPS1, hits give low values",1.01
same,normalized growth,"locus YDL101C, strain DUN1, hits give low values",0.97
same,normalized growth,"locus YDL108W, strain KIN28, hits give low values",0.998
same,normalized growth,"locus YDL132W, strain cdc53, hits give low values",1
same,normalized growth,"locus YDL214C, strain PRR2, hits give low values",0.802
same,normalized growth,"locus YDR052C, strain DBF4, hits give low values",0.992
same,normalized growth,"locus YDR054C, strain cdc34, hits give low values",1
same,normalized growth,"locus YDR226W, strain ADK1, hits give low values",0.995
same,normalized growth,"locus YDR477W, strain SNF1, hits give low values",0.957
same,normalized growth,"locus YER123W, strain YCK3, hits give low values",0.861
same,normalized growth,"locus YER133W, strain GLC7, hits give low values",0.97
same,normalized growth,"locus YFL009W, strain cdc4, hits give low values",0.991
same,normalized growth,"locus YFL029C, strain CAK1, hits give low values",0.989
same,normalized growth,"locus YFR003C, strain YPI1, hits give low values",0.98
same,normalized growth,"locus YFR019W, strain FAB1, hits give low values",0.924
same,normalized growth,"locus YFR028C, strain CDC14, hits give low values",0.997
same,normalized growth,"locus YGR040W, strain KSS1, hits give low values",0.933
same,normalized growth,"locus YGR052W, strain FMP48, hits give low values",0.906
same,normalized growth,"locus YGR092W, strain DBF2, hits give low values",0.898
same,normalized growth,"locus YHR030C, strain SLT2, hits give low values",0.893
same,normalized growth,"locus YHR079C, strain IRE1, hits give low values",0.864
same,normalized growth,"locus YHR082C, strain KSP1, hits give low values",0.905
same,normalized growth,"locus YHR205W, strain SCH9, hits give low values",0.51 (active)
same,normalized growth,"locus YIL147C, strain SLN1, hits give low values",0.994
same,normalized growth,"locus YJL095W, strain BCK1, hits give low values",0.91
same,normalized growth,"locus YJL128C, strain PBS2, hits give low values",0.843
same,normalized growth,"locus YJL157C, strain FAR1, hits give low values",0.888
same,normalized growth,"locus YJR016C, strain ILV3, hits give low values",1
same,normalized growth,"locus YJR066W, strain TOR1 (second series), hits give low values",0.858
same,normalized growth,"locus YJR066W, strain TOR1, hits give low values",1.01
same,normalized growth,"locus YKL048C, strain ELM1, hits give low values",0.867
same,normalized growth,"locus YKL067W, strain YNK1, hits give low values",0.844
same,normalized growth,"locus YKL101W, strain HSL1, hits give low values",0.79
same,normalized growth,"locus YKL193C, strain SDS22, hits give low values",0.987
same,normalized growth,"locus YKL203C, strain TOR2, hits give low values",1.01
same,normalized growth,"locus YLR113W, strain HOG1, hits give low values",0.733 (active)
same,normalized growth,"locus YLR133W, strain CKI1, hits give low values",0.826
same,normalized growth,"locus YLR403W, strain SFP1, hits give low values",0.905
same,normalized growth,"locus YML070W, strain DAK1, hits give low values",0.856
same,normalized growth,"locus YMR001C, strain CDC5, hits give low values",0.992
same,normalized growth,"locus YMR205C, strain PFK2 (second series), hits give low values",0.793
same,normalized growth,"locus YMR277W, strain FCP1, hits give low values",0.989
same,normalized growth,"locus YNL006W, strain LST8, hits give low values",0.994
same,normalized growth,"locus YNL020C, strain ARK1, hits give low values",0.818
same,normalized growth,"locus YNL161W, strain CBK1, hits give low values",0.983
same,normalized growth,"locus YNL183C, strain NPR1, hits give low values",0.815
same,normalized growth,"locus YNL207W, strain RIO2, hits give low values",0.982
same,normalized growth,"locus YNL222W, strain SSU72, hits give low values",0.994
same,normalized growth,"locus YNL307C, strain MCK1 (second series), hits give low values",0.805
same,normalized growth,"locus YOL078W, strain AVO1, hits give low values",0.997
same,normalized growth,"locus YOL136C, strain PFK27, hits give low values",0.772
same,normalized growth,"locus YOR061W, strain CKA2, hits give low values",0.856
same,normalized growth,"locus YOR119C, strain RIO1, hits give low values",1
same,normalized growth,"locus YOR231W, strain MKK1, hits give low values",0.843
same,normalized growth,"locus YOR329C, strain SCD5, hits give low values",0.984
same,normalized growth,"locus YPL031C, strain PHO85, hits give low values",0.952
same,normalized growth,"locus YPL153C, strain RAD53, hits give low values",0.909
same,normalized growth,"locus YPL204W, strain HRR25, hits give low values",0.941
same,normalized growth,"locus YPL209C, strain IPL1, hits give low values",0.994
same,normalized growth,"locus YPL256C, strain CLN2, hits give low values",0.832 (active)
same,normalized growth,"locus YPR025C, strain CCL1, hits give low values",1
same,normalized growth,"locus YPR106W, strain ISR1, hits give low values",0.929
same,normalized growth,"locus YPR111W, strain DBF20, hits give low values",0.925
same,normalized growth,"strain NNK1, hits give low values",0.909
same,normalized growth,"strain TSCII, hits give low values",0.979
